# TWEAK-Fn14 inh: TWEAK-Fn14 signaling inhibition; AID 1159606; hit rate 2% among 360,000; TWEAK-stimulated Fn14 reporter cells, luciferase luminescence, 8 h; inhibition, % at 10 µM; in the data active = inhibition above about 50%
# HIF-2a inh: blocks HIF-2a reporter activity; inhibition, % at 18.8 µM; hit rate 0.72% among 360,000; 786-0 RCC cells HIF-2a reporter, luciferase luminescence, overnight; AID 624352;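 active = inhibition of the luminescence signal of 40% or more relative to plate controls, in a single-dose primary screen at 18.75 µM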
# Peg3 promoter: Peg3 promoter activity inhibition | HeLa PEG-Prom luciferase reporter, luminescence, overnight | inhibition, % at 20 µM | hit rate 1.7% among 360,000;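 active = inhibition of at least 50% at 20 µM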
# CF NFkB inh: cystic fibrosis NF-kB activation inhibition; AID 588850; inhibition, % at 5 µM; KKLEB NF-kB-GFP reporter, PAF-induced, GFP fluorescence overnight; hit rate 0.86% among 360,000;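 active = at least 50% inhibition at 5 µM, scaled per plate between neutral and stimulator controls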;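 note: PAF is a Pseudomonas aeruginosa culture filtrate used as stimulus; plate controls were PAF-stimulated DMSO wells for no effect and unstimulated DMSO wells for full effect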
# KKLEB cytotox: reduces viability of KKLEB cystic fibrosis airway cells. KKLEB CF airway cells viability, ATPlite luminescence, overnight; active compounds read low; cells stimulated with P. aeruginosa culture filtrate. activity change (cytotoxicity), % at 5 µM. hit rate 0.36% among 360,000;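 active = corrected activity change at or below -50% at 5 µM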
# TROY signal inh: TROY signaling inhibition. inhibition, % at 10 µM. hit rate 0.98% among 360,000. Q293 LMP1-TROYcd NF-kB luciferase reporter, 4 h;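 active = compounds whose plate-normalised and pattern-corrected inhibition of the luciferase reporter signal at the single screening dose is 50% or more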
# The depositor's hits bear a star. Compounds with a hit are over-represented: about 4% of the library has one in this group of screens.
SMILES,TWEAK-Fn14 inh,HIF-2a inh,Peg3 promoter,CF NFkB inh,KKLEB cytotox,TROY signal inh
CCCCn1c(NC(=O)c2ccccc2)c(C#N)c2nc3ccccc3nc21,64*,-20,38,-27,-10,68*
COc1ccc(Nc2nc(N)nc(CSC(=S)N3CCN(C)CC3)n2)cc1,-54,-48,-30,8,0,-26
COc1ccc(C(CCN(Cc2ccc(OC)c(OC)c2)C(C)=O)c2ccccc2)cc1 (centres undefined),13,17,16,6,-10,11
COc1ccc(N(C)S(=O)(=O)c2cccc(C(=O)OCC(=O)c3c(N)n(C)c(=O)n(C)c3=O)c2)cc1,71*,15,55*,-19,14,65*
CCOC(=O)N1CCN(S(=O)(=O)/C=C/c2ccccc2)CC1,-24,12,12,2,13,-1
Cn1c(=O)c(C(=O)NNC(=O)c2ccc(Br)cc2)c(O)c2ccccc21,42,7,54*,2,-3,21
N#CCC(=O)NNC(=S)Nc1ccccc1C(F)(F)F,65*,15,24,4,-17,16
